The record followed here is PubChem BioAssay (EPA / NIEHS).

Assay [1] is described as follows: CCTE_Shafer_MEA_acute_cross_correlation_HWHM: CCTE's Neural Acute Assay for Cross Correlation at Half Width at Half Maximum, Shafer Lab (AID 2284026; active means hit-call score of the fitted dose curve at least 0.9, where 1 is the maximum; inactive means score below 0.9;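 further: spontaneous network firing of rat primary cortical neurons on multiwell microelectrode arrays; hits are a decrease in cross-correlogram half width relative to DMSO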). A digest of the protocol: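 Read-out: half width at half maximum of action-potential cross-correlogram, percent change versus pre-treatment baseline, fitted in loss direction against DMSO. Rat cortical cultures, DIV 13 or 15, dosed 0.03-40 uM, 40-min recordings at 37 C.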

The nature of assay [2]: CCTE_Shafer_MEA_acute_synchrony_index: CCTE's Neural Acute Assay for Synchrony, Shafer Lab (AID 2284027; active means hit-call score of the fitted dose curve at least 0.9, where 1 is the maximum; inactive means score below 0.9;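 further: network synchrony index of spontaneous spiking in primary rat cortical neurons on MEAs; fitted for loss of signal so actives lower synchrony relative to DMSO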). In outline:
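Acute exposure of rat primary cortical neurons (DIV 13 or 15) at 0.03-40 uM. Synchrony index, 40 min before vs after, as % change relative to DMSO control.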

In assay [3] the target is Estrogen receptor (Homo sapiens) (UniProt P03372). Description: CCTE_Deisenroth_AIME_384WELL_LUC_Active: CCTE's 384-well Estrogen Receptor Transactivation Assay with AIME metabolic competence (ERTA luciferase; metabolism positive), Deisenroth Lab (AID 2284030). In outline: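 Readout: bioluminescent luciferase induction in VM7Luc4E2 cells 24 hour after receiving medium from a 2 h rat hepatic S9 (induced, alginate microsphere) metabolism step. Concentrations 0.002 - 200 uM; activity scaled to 17beta-estradiol positive control.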

Assay [4] can be described thus: CCTE_Deisenroth_AIME_384WELL_CTox_Active: Cytotoxicity Assessment (CTOX) in CCTE's 384-well Estrogen Receptor Transactivation Assay with AIME metabolic competence (metabolism positive), Deisenroth Lab (AID 2284037).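 Further: chemicals first conditioned 2 h by alginate-bound induced rat liver S9 before cells; activity means signal loss indicating cell death.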 In outline: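 Chemicals pre-incubated 2 hours with alginate-immobilised phenobarbital/beta-naphthoflavone-induced male Sprague Dawley rat liver S9, then conditioned medium applied 24 hour to VM7Luc4E2 cells. Viability by fluorogenic protease substrate; 10-point series 0.002 - 200 uM.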

Assay [5] addresses Estrogen receptor (Homo sapiens) (UniProt P03372). Description: CCTE_Deisenroth_AIME_384WELL_LUC_Inactive: CCTE's 384-well Estrogen Receptor Transactivation Assay without AIME metabolic competence (ERTA luciferase; metabolism negative), Deisenroth Lab (AID 2284038).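 Further: VM7Luc4E2 breast cells given medium preincubated 2 h with S9-free microspheres; hits raise estrogen receptor luciferase signal so potencies reflect agonists.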 A digest of the protocol:
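Metabolism-negative mode: AIME lids stamped in alginate-water, no hepatic S9. 2 h chemical incubation → medium onto VM7Luc4E2 ERTA, 24 h. Readout luciferase luminescence; gain-of-signal fit vs 17beta-estradiol. Conc. 0.002 - 200 uM.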

Assay [6] in a line: CCTE_Deisenroth_AIME_384WELL_CTox_Inactive: Cytotoxicity Assessment (CTOX) in CCTE's 384-well Estrogen Receptor Transactivation Assay without AIME metabolic competence (metabolism negative), Deisenroth Lab (AID 2284039).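 Further: cell viability via live-cell protease substrate cleaved to fluorescent probe; cells exposed 24 h to medium preincubated 2 h with alginate-water beads without S9; loss of fluorescence signal means loss of viability.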 A digest of the protocol:
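VM7Luc4E2 cells, metabolism-negative arm: test chemicals (0.002–200 uM, 10 points) pre-incubated 2 h with alginate-water microspheres, then medium transferred to cells for 24 h. Viability read as protease-substrate cleavage to fluorescent probe; loss-of-signal, bidirectional fitting.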

In assay [7] the target is Estrogen receptor (Homo sapiens) (UniProt P03372). Description: CCTE_Deisenroth_AIME_384WELL_LUC_Shift: CCTE's 384-well Estrogen Receptor Transactivation Assay with AIME metabolic competence data shift (ERTA luciferase; difference in metabolism positive and negative), Deisenroth Lab (AID 2284041; active means hit-call score of the fitted dose curve at least 0.9, where 1 is the maximum; inactive means score below 0.9;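 further: shift is response with S9 minus without S9 so positive means metabolism raised ER signal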). In outline: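 Chemicals (0.002–200 uM, 10 points) pre-incubated 2 h with alginate-encapsulated induced male Sprague Dawley rat liver S9 or S9-free, then medium applied 24 h to VM7Luc4E2 cells; luciferase. Endpoint is per-concentration difference, S9-positive minus negative.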

Results filed as inconclusive are left out. Activity calls are given as the source filed them. How the source made its calls, unless noted: active means hit-call score of the fitted dose curve at least 0.9, where 1 is the maximum; inconclusive means response in the unintended direction; inactive means score below 0.9.

Chain of Estrogen receptor (Homo sapiens) (P03372 whole entry, looked up): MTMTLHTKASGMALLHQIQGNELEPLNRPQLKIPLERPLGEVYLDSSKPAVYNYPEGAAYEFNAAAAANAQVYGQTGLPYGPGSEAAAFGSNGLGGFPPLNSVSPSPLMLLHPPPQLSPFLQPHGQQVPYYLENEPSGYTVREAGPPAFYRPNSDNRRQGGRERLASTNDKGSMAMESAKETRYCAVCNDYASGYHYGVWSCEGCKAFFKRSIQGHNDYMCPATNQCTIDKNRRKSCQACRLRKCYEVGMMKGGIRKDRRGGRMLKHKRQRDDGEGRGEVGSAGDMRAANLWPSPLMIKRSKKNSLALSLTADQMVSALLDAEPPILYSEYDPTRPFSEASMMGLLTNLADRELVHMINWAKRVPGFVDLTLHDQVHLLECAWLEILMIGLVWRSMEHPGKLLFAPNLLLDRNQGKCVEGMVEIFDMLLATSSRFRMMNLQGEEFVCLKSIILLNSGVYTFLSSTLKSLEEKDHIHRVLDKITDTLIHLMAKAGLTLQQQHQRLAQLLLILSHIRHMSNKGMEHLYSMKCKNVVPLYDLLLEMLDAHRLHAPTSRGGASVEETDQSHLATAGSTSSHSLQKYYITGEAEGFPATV

On to `CC(CCC(=O)O)(c1ccc(O)cc1)c1ccc(O)cc1`, for which the outcome in assay [1], in assay [2], in assay [4] and in assay [6] was inactive. Also, the AC50 is 100 µM (active) in assay [3], 71.4 µM (active) in assay [5] and 20.7 µM (active) in assay [7].

Turning to `CO[Si](C)(C)OC`, the outcome in assay [3], in assay [5] and in assay [7] was inactive.

For the molecule `O=C(O)c1ccc2c(c1)C(=O)OC2=O`, the result in assay [3], in assay [5] and in assay [7] was inactive.

With `O=C(O)C1CCC(C(=O)O)CC1` (stereo unspecified), the result in assay [3], in assay [4], in assay [5] and in assay [7] was inactive.

For `CCOC(=O)C1=NOC(c2ccccc2)(c2ccccc2)C1`, the call in assay [3], in assay [5], in assay [6] and in assay [7] was inactive.

As to `CCCCCC[C@@H](O)C/C=C\CCCCCCCC(=O)OCC(O)CO` (stereo partly specified), the call in assay [3], in assay [4], in assay [5], in assay [6] and in assay [7] was inactive.

Consider `O=C(O)c1cc(O)c2ccccc2c1O`, for which the figures for the AC50 in assay [4] and in assay [6] were 34.5 µM (active) and 56.4 µM (active), respectively. In addition, the result in assay [7] was inactive.

Turning to `C=C1C[C@H]2[C@@H]3C=C(C)C4=CC(=O)CC[C@]4(C)[C@H]3CC[C@]2(C)[C@@]1(OC(C)=O)C(C)=O`, the outcome in assay [3], in assay [4], in assay [5], in assay [6] and in assay [7] was inactive.

Regarding `CC(C)(C)NC(=O)[C@H]1CC[C@H]2[C@@H]3CC[C@H]4NC(=O)C=C[C@]4(C)[C@H]3CC[C@]12C`, the outcome in assay [7] was inactive.

Regarding `O=S(=O)(O)c1ccc(N=Nc2c(O)ccc3ccccc23)cc1`, the concentration at half-maximal activity (AC50) is 71.3 µM (active) in assay [4] and 72.8 µM (active) in assay [6]. In addition, the outcome in assay [5] and in assay [7] was inactive.

Regarding `CCCCCCCCCCCCCC(=O)OC(C)C`, the call in assay [3], in assay [5] and in assay [7] was inactive.

Turning to `Cc1ccc([N+](=O)[O-])cc1N`, the call in assay [3], in assay [4], in assay [5] and in assay [7] was inactive.

For the molecule `CC(=O)OCc1ccccc1`, the molecule was called inactive in assay [3], in assay [5], in assay [6] and in assay [7].

For `C=CCOC(=O)c1ccc(C(=O)OCC=C)c(C(=O)OCC=C)c1`, the molecule was classed as inactive in assay [3], in assay [4], in assay [5] and in assay [7].

Consider `CCCCCCCCC(CO)CCCCCC` (stereo unspecified), for which the call in assay [3], in assay [5] and in assay [7] was inactive.

As to `CC1=NN(c2ccc(S(=O)(=O)O)cc2)C(=O)C1N=Nc1ccccc1` (stereo unspecified), the call in assay [3], in assay [5], in assay [6] and in assay [7] was inactive. Besides, the AC50 in assay [4] is 159 µM (active).

`C=C[C@@]1(C)CC(=O)[C@]2(O)[C@@]3(C)[C@@H](O)CCC(C)(C)[C@@H]3[C@H](O)[C@H](OC(C)=O)[C@@]2(C)O1`: the AC50 in assay [4] was 19.8 µM (active). Besides, the result in assay [5], in assay [6] and in assay [7] was inactive.

Regarding `O=C(Nc1ccccc1)c1cc(Cl)ccc1O`, the molecule was called inactive in assay [3], in assay [5] and in assay [7]. Moreover, the AC50 in assay [4] was 33.4 µM (active); in assay [6], 0.484 µM (active).
